The record followed here is PubChem BioAssay AID777 (Sanford-Burnham Center for Chemical Genomics, 2007).

About 19,000 (20%) of roughly 96,000 compounds were called active. Not all results are given here. Values without a mark were called inactive.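 The calls were made as follows: active = blocking of liver enzyme CYP2C9 beyond about 50% at 5 µM (limit read from the data); inactive = the rest.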

The experiment deals with Cytochrome P450 2C9 (Homo sapiens) (UniProt P11712). The experiment in a line: blockers of cytochrome P450 2C9 activity – biochemical, luminescence, ADME assay, primary screen (AID 777). Particulars: CYP2C9 Supersomes, luciferin-H conversion, at 5 µM, hits give high values.
Chain of Cytochrome P450 2C9 (Homo sapiens) (P11712 whole entry, looked up): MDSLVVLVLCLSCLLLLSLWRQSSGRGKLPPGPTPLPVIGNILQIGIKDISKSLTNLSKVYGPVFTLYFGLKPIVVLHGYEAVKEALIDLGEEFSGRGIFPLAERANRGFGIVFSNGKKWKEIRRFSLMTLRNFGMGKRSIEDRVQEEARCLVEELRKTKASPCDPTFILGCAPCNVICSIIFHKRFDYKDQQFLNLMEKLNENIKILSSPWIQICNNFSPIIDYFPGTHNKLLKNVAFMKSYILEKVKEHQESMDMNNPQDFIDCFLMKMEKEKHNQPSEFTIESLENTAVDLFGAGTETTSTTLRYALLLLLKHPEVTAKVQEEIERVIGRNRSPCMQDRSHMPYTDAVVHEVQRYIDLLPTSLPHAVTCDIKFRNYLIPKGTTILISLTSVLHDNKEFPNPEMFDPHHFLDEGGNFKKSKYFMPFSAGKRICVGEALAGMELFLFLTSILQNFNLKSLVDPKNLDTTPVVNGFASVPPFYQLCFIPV
For orientation: inhibition means the drop in the measured response relative to a control, in per cent. Regarding `C=CCSc1nc2c(c(=O)[nH]1)C(C(C)C)C(C#N)=C(N)O2` (centres undefined), the inhibition is 17.7%.
To `Cc1nn(-c2ncc(C(F)(F)F)cc2Cl)c(=O)n1-c1ccccc1` belongs -45.3%.
Under `O=C(Nc1ccccc1Cl)O/N=C(/c1ccccc1)c1ccccn1` stands 22.2%; under `O=C(O)CCN1C(=O)CC2(CCCCC2)C1=O`, 11.2%; under `Clc1cccc(-c2nc3nc4ccccc4nc3n2Cc2ccco2)c1`, 52.8% (active).
Under `CCOC(=O)c1[nH]c2ccc(C)cc2c1N=C(C)N(C)C` stands -7.9%.
As to `O=S(=O)(NCC1OCCc2ccccc21)c1ccccc1` (centres undefined), the inhibition was 3%.
Under `COc1ccc(N2CCN(CCNC(=O)c3nnc(Cc4c(F)cccc4Cl)o3)CC2)cc1` stands 66.3% (active); under `O=C1N=C(N2CCOCC2)S/C1=C\C=C/c1ccccc1`, -28.7%.
To `CN(C)C(=O)c1cc(Br)ccc1Cl` belongs -6.9%; to `CC(C)C(=O)Nc1cccc(NC(=S)NC(=O)C(c2ccccc2)c2ccccc2)c1`, 98.8% (active); to `O=C(c1ccco1)N(Cc1nc2ccccc2c(=O)[nH]1)C1CCCC1`, -20.5%.
Under `COc1ccc(C(CC(=O)O)NC(=O)Cc2ccccc2)cc1` (centres undefined) stands -10.6%; under `O=C(c1ccco1)N1CCN(C(=O)C2CCCN(S(=O)(=O)c3cccc4nsnc34)C2)CC1` (centres undefined), 12.6%; under `O=C(O)c1ccc(-n2cccc2)cc1O`, 4.7%.
Take `COC(=O)CN1C(C)=Nc2ccc(Br)cc2C1c1ccccc1` (centres undefined): the inhibition was -8.5%.
Turning to `O=C(OC1CCOC1=O)c1ccc(-c2nc3ccccc3s2)s1` (centres undefined), the inhibition was 4.9%.
Under `CCc1ccc(-c2nnn(Cc3nn[nH]n3)n2)cc1` stands 23.5%; under `Cc1c(C=O)c2ccccn2c1C(=O)c1ccncc1`, 40.3%; under `O=C(O)c1ccc(COCC(F)(F)F)cc1`, -1.6%.
To `Cc1cc(C)c2c3c(sc2n1)C(c1ccccc1)C(C#N)=C(N)O3` (centres undefined) belongs 11%; to `CCOc1ccc(CN(Cc2ccco2)C(c2cccs2)c2nnnn2C(C)(C)C)cc1` (centres undefined), 77.2% (active); to `COc1ccc(NC(=O)C2CCCN(S(=O)(=O)c3cccc4cccnc34)C2)cc1` (centres undefined), -49.2%.
To `COC(=O)COc1ccc(S(=O)(=O)N2CCOCC2)cc1` belongs -8.2%.
In the case of `Cc1cccc(CCNS(=O)(=O)c2ccc(S(=O)(=O)NC3CCCC3)cc2)c1`, the inhibition is 65.4% (active).
Under `CC(=NC1CCN(Cc2ccccc2)CC1)c1c(O)[nH]c(=O)[nH]c1=O` stands -1.3%; under `O=C(NCCC1=CCCCC1)C1CCN(Cc2cnn(-c3ccccc3)c2-n2cccc2)CC1`, 48.5%.
To `CCCC(=O)N=c1sc2cccc(F)c2n1C` belongs 14.7%; to `CN1CCN(Cc2nc3c(c(=O)n(C)c(=O)n3C)n2Cc2cccc3ccccc23)CC1`, -8.7%; to `O=C(CSCc1ccc([N+](=O)[O-])cc1)Nc1cccc(C(=O)Nc2ccccc2C(=O)O)c1`, 93.9% (active).
Under `CCOC(=O)c1ccc(NC(=O)CSc2ncccn2)cc1` stands 34.5%.
On to `Cc1cccc2cc(CN(Cc3ccc4c(c3)OCO4)Cc3nnnn3C3CCCC3)c(=O)[nH]c12`, for which the inhibition is 38.4%.
To `CC(C)c1ccc(/C=C/C(=O)NNC(=O)c2cccnc2)cc1` belongs 6.3%.
Under `O=C(NCc1cccnc1)c1cccnc1Sc1ccc(Cl)cc1` stands 39.9%.
To `COc1ccc(CCNC(=O)CSc2nnc(-c3cccc(F)c3)o2)cc1OC` belongs 81.2% (active); to `CCCCCCOc1ccc(OC(=O)c2cccnc2)cc1`, 10%.
Regarding `CCOC(=O)N1CCC(Nc2c(NCCN3CCN(c4cccc(Cl)c4)CC3)c(=O)c2=O)CC1`, the inhibition was 0.8%.
To `COc1ccc(C)cc1NC(=O)CCC(=O)Nc1nnc(C(F)(F)F)s1` belongs 50.2% (active); to `CC(=O)N=c1ncn(CC(COC(C)=O)OC(C)=O)c2nc[nH]c12` (centres undefined), 10.5%; to `Cc1c(CCO)c(=O)n(-c2ccccc2)n1S(=O)(=O)c1ccc(F)cc1`, 37.6%.
To `CNC(=O)c1c(NC(NC(=O)c2ccco2)C(=O)c2ccc(Cl)cc2)sc2c1CCCC2` (centres undefined) belongs 46.5%.
Under `CC(=O)N1CCCc2cc(S(=O)(=O)CCC(=O)N3CCN(c4ccccc4)CC3)ccc21` stands -45.2%; under `COc1ccccc1-c1c(C)nn2c(C)c(C(C)=O)cnc12`, 3.7%; under `Cc1ccc(-c2noc(CSc3nnnn3-c3ccccc3)n2)cc1`, 85.5% (active).
Take `O=c1oc2cc(O)ccc2cc1-c1ccc(F)cc1`: the inhibition is 27.8%.
Under `O=C(Nc1ccc(Br)c2cccnc12)c1ccc(Cn2cc([N+](=O)[O-])cn2)o1` stands -72.9%.
To `COc1ccc(-n2c(SCC(=O)NCc3ccco3)nnc2-c2c[nH]c3ccccc23)cc1` belongs 58.8% (active); to `Cc1ccccc1CSc1nnc(-c2cccnc2)n1N`, -26.6%.
For `Cc1ccc(NC(=O)N2CCC(c3nc4c(nnn4Cc4c(F)cccc4Cl)c(=O)[nH]3)CC2)cc1`, the inhibition was 87.7% (active).
Under `Cc1csc(NC(=O)CN2CCCCCC2)n1` stands 0.6%.
To `O=c1c2ccccc2nc2n1C(CSCc1cccc(C(F)(F)F)c1)CS2` (centres undefined) belongs 38.6%; to `CCOC(=O)Cn1c(N)c(C(=O)OC)sc1=S`, 57.8% (active).
Under `Cc1ccc(CS(=O)(=O)CCC(=O)NC2CC2)cc1` stands -3.7%; under `CCOc1ccc2[nH]c(=O)c(CN(Cc3nnnn3Cc3ccccc3)CC3CCCO3)cc2c1` (centres undefined), 13%.
Take `Nc1ccc(-c2sc(N)nc2-c2ccccc2)cc1`: the inhibition was 12.4%.
On to `O=C1CC(c2cccc(Br)c2)C2=C(CCCC2=O)N1` (centres undefined), for which the inhibition was 10.3%.
To `Cc1nc(SC(C)C)[nH]c(=O)c1Cc1ccccc1` belongs 26%.
Turning to `Cn1c(SCc2nc3ccccc3s2)nnc1-c1ccc2c(c1)OCO2`, the inhibition was 8.2%.
In the case of `CCOC(=O)Nc1ccc2c(c1)N(C(=O)CCN1CCN(CCO)CC1)c1ccccc1CC2`, the inhibition is -14%.
Consider `Cc1ccc(CN2C(=O)CCC2C(=O)NCCCN2CCCCC2C)cc1` (centres undefined), for which the inhibition is 0%.
Under `c1ccc(-c2nnc(SCc3nc4ccccc4[nH]3)o2)cc1` stands 50.9% (active); under `O=C(CN1C(=O)c2ccccc2S1(=O)=O)N1CCc2ccccc21`, -5.2%.
As to `Cc1cc(Nc2ccccc2)nc(N)n1`, the inhibition was -6.6%.
For `CCCS(=O)(=O)N1CCN(C(=O)c2cccs2)CC1`, the inhibition was 7.2%.
As to `COc1ccc(CNC(=O)c2c(C)cc(=O)oc2C)cc1OC`, the inhibition was 32.7%.
Under `CCOC(=O)CSc1nncc2ccc(OC)c(OC)c12` stands 4.3%.
To `CN1CCN(C(=O)Cn2c(C(F)(F)F)nc3ccccc32)CC1` belongs -8.1%.
As for `Cc1ccc(S(=O)(=O)N2CCCC2CO)cc1` (centres undefined), the inhibition is -37%.
Consider `NC(=O)COc1ccc2c3c(c(=O)oc2c1)CCCCC3`, for which the inhibition was -7.4%.
Under `CSc1ccc(CCNC(=O)C2CCN(c3nnc(-n4cccc4)s3)CC2)cc1` stands 37%; under `O=C(CNC(=O)c1ccccc1)NCC(=O)OCc1ccc(Cl)cc1`, 4.4%; under `N#C/C(=C(/O)Cc1cccc2ccccc12)c1nc2ccccc2s1`, 76.6% (active).
Regarding `Cc1ccc(Cc2cncc(O)c2)cc1S(=O)(=O)O`, the inhibition is 0.1%.
To `CCOC(=O)C1CCN(C(=O)c2oc3ccc(S(=O)(=O)N4CCCCCC4)cc3c2C)CC1` belongs 53.6% (active).
To `CN(c1ccc(C(=O)NCCC2=CCCCC2)cc1)S(C)(=O)=O` belongs -11.3%; to `COc1ccc(C2CC(c3ccccc3)Nc3ncnn32)cc1` (centres undefined), 23.9%.
To `CCOC(=O)c1sc(C)c2c1NC(C)(c1cccc3ccccc13)NC2=O` (centres undefined) belongs 100% (active).
For `Cc1c(C(=O)OC(C)C)sc(NC(=O)c2cccnc2)c1C#N`, the inhibition is 95.4% (active).
Under `COc1ccc(NC(=O)Nc2ccc3nc(C)c(C)nc3c2)cc1` stands 18.7%.
To `S=C(NCCC1=CCCCC1)Nc1ccccc1` belongs 14.4%.
`O=C(CCCn1c(=O)oc2ccccc21)Nc1cccnc1`: the inhibition is -30.9%.
Turning to `Cn1c(=O)c2c(nc(SCCNS(=O)(=O)c3ccccc3)n2C)n(C)c1=O`, the inhibition was 42.7%.
For `Cn1c(=O)[nH]c(=O)c2c1nc(N(CCO)Cc1ccccc1)n2Cc1ccccc1Cl`, the inhibition was 25.8%.
Under `CCOc1cc(C2C(C(=O)OC)=CN(C3CCCC3)C=C2C(=O)OC)cc(Br)c1O` stands -9.6%.
Under `Cc1nc(N2CCOCC2)nc2c1CCCC2` stands -1.5%.
To `COc1ccc(CCNC(=O)c2ccco2)cc1` belongs 8.8%; to `COc1ccccc1C(=O)N1CCN=C1SCc1cccnc1`, 58.4% (active); to `CN1CCN(CCCNC(=O)c2cc3c(=O)oc4ccccc4c3s2)CC1`, -15.9%.
For the compound `Cc1c(NC(=O)c2coc(=O)c(Br)c2)c(=O)n(-c2ccccc2)n1C`, the inhibition was -1.3%.
Under `O=C(COc1cc(Cl)c(Cl)cc1Cl)NC(=O)NC1CCCC1` stands -13%; under `CC(C)C(=O)Nc1ccc2c(c1)oc1ccccc12`, 1.8%.
Consider `O=c1c2ccccc2nc2n1C1(CCCCC1)Cc1ccccc1-2`, for which the inhibition was 87.7% (active).
To `Cc1no[n+]([O-])c1COc1ccccc1/C=C1\NC(=S)NC1=O` belongs 30.2%; to `O=C(Cn1cc(-c2nnnn2-c2ccc(Cl)cc2)c(=O)c2ccccc21)c1ccccc1`, -11.4%; to `O=C(c1ccco1)N1CCN=C1SCc1cccc(Cl)c1`, 34.4%.
Under `CCOc1c2ccc(C(=O)NCc3ccc4c(c3)OCO4)cc2nn1C` stands 41.4%.
To `CCOC(=O)c1cccc(NC(=O)CCn2nnc3ccccc32)c1` belongs 53.3% (active); to `O=C(C1=C(O)C(=O)N(Cc2ccccc2)C1c1ccco1)c1ccco1` (centres undefined), 24%.
On to `COC(=O)c1ccc(S(=O)(=O)c2ccc(C(=O)OC)s2)s1`, for which the inhibition is 49.3%.
